According to PubChem BioAssay (NCATS):
Inconclusive results are not listed. Activity calls are given as the source filed them. Unless noted, calls follow the shape of the full dose curve.

Columns and labels:
[1] = target: Glucocorticoid receptor (Homo sapiens) (UniProt P04150); experiment: qHTS assay for small molecule agonists of glucocorticoid receptor signaling (AID 588532; active = well fitted curve in the direction sought with a large enough effect in the signal ratio, with a control signal flat; the % refers to the signal ratio;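 also: 100% = dexamethasone at 0.1 µM and 0% = DMSO only wells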); conditions: HeLa MMTV-bla, beta-lactamase ratio, agonist, 18 h; stronger effect = higher value; percent of dexamethasone control, DMSO zero
Procedure, shortened: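 HeLa GRE-bla reporter cells; 18 h compound exposure at 37 C; 2 h CCF4 loading at room temperature; fluorescence at 460 and 530 nm; EC50 by Hill equation.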

[2] = target: Glucocorticoid receptor (Homo sapiens) (UniProt P04150); experiment: qHTS assay for small molecule antagonists of glucocorticoid receptor signaling (AID 588533; active = well fitted inhibition curve with a large enough effect in the signal ratio, with a control signal flat, not every such curve was filed as active; the % refers to the signal ratio;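 also: cells stimulated with 2 nM dexamethasone as agonist; % is scaled to controls: 0 for no effect and ±100 for the full control effect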)
Procedure, shortened: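 Antagonist-mode qHTS: compound titrations added to GRE-bla HeLa cells, then dexamethasone 2 nM final; 18 h, 37 C. CCF4 FRET fluorescence normalized to dexamethasone and DMSO; IC50 from Hill fit.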

[3] = target: Peroxisome proliferator-activated receptor delta (Homo sapiens) (UniProt Q03181); experiment: qHTS assay for small molecule antagonists of peroxisome proliferator-activated receptor delta signaling (AID 588535; active = well fitted inhibition curve with a large enough effect in the signal ratio, with a control signal flat, not every such curve was filed as active; the % refers to the signal ratio)
Procedure, shortened: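 Fluorescence from CCF4-loaded GeneBLAzer PPAR-delta-UAS-bla HEK293T cells (2 hrs RT loading) quantified reporter inhibition after an 18 hr, 37 C compound exposure across a titration.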

[4] = target: Peroxisome proliferator-activated receptor gamma (Homo sapiens) (UniProt P37231); experiment: qHTS assay for small molecule antagonists of peroxisome proliferator-activated receptor gamma signaling (AID 588537; active = well fitted inhibition curve with a large enough effect in the signal ratio, with a control signal flat, not every such curve was filed as active; the % refers to the signal ratio;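 also: reporter cells co-stimulated with 50 nM rosiglitazone agonist during compound treatment; % of control where 0% means no effect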)
Procedure, shortened: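 Fluorescence at 460 and 530 nm (405 nm excitation) reported beta-lactamase cleavage of CCF4 after 2 h room-temperature loading. HEK293 reporter cells in 1% charcoal/dextran-treated FBS had received compound and rosiglitazone for 16 h.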

[5] = qHTS assay for small molecule activators of the nuclear factor-kappa B (NF-kB) signaling pathway (AID 651749; active = well fitted activation curve with a large enough effect in the signal ratio; the % refers to the signal ratio; also: series mostly up to about 77 µM; % of control where 0% means no effect); conditions: NF-kB-bla ME-180 cells, beta-lactamase FRET ratio, 16 h; activation: stronger effect = higher value
Procedure, shortened: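 In this qHTS format, compounds acting as activators increase NF-kB-driven beta-lactamase in ME-180 cells, measured as disrupted FRET after 16 hr exposure at 37C and 5% CO2.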

[6] = target: Peroxisome proliferator-activated receptor gamma (Homo sapiens) (UniProt P37231); experiment: qHTS assay for small molecule agonists of peroxisome proliferator-activated receptor gamma signaling (AID 588536; active = well fitted curve in the direction sought with a large enough effect in the signal ratio, with a control signal flat, not every such curve was filed as active; the % refers to the signal ratio;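 also: 0% = DMSO basal wells and 100% = rosiglitazone at 2 µM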)
Procedure, shortened: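 Beta-lactamase reporter read-out: CCF4 fluorescence (ex 405, em 460/530 nm) after 2 h at RT. HEK293 GeneBLAzer cells were treated for 16 h at 37 C. Hill fits gave EC50 and efficacy versus 2 uM rosiglitazone (100%) and DMSO (0%).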

[7] = qHTS assay for small molecule agonists of the antioxidant response element (ARE) signaling pathway (AID 651741; active = well fitted activation curve with a large enough effect in the signal ratio; the % refers to the signal ratio; also: potency is read from the fitted curve at half-maximal effect; as to activation: % of control where 0% means no effect)
Procedure, shortened: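 Stably integrated ARE-beta-lactamase reporter HepG2 cells; 16 h compound incubation, 37 C; LiveBLAzer FRET substrate 2 h at room temperature; fluorescence intensity.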

[8] = target: Androgen receptor (Homo sapiens) (UniProt P10275); experiment: qHTS assay for small molecule agonists of androgen receptor signaling (AID 588515; active = well fitted curve in the direction sought with a large enough effect in the signal ratio, with a control signal flat; the % refers to the signal ratio; also: % is scaled to controls: 0 for no effect and ±100 for the full control effect); conditions: AR-UAS-bla HEK293, beta-lactamase ratio, agonist 16 h; activation: stronger effect = higher value
Procedure, shortened: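 Stimulation of an AR-responsive β-lactamase reporter in GripTite HEK293 cells was measured after 16 h compound exposure at 37 °C, via CCF4 fluorescence after 2 h RT. EC50 from Hill fits, normalized to R1881 at 30 nM.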

[9] = target: Androgen receptor (Homo sapiens) (UniProt P10275); experiment: qHTS assay for small molecule antagonists of androgen receptor signaling (AID 588516; active = well fitted curve in the direction sought with a large enough effect in the signal ratio, with a control signal flat, not every such curve was filed as active; the % refers to the signal ratio; also: % is scaled to controls: 0 for no effect and ±100 for the full control effect)
Procedure, shortened: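 AR-UAS-bla GripTite HEK 293 cells (2000/well) treated with compound titrations plus 10 nM R1881 for 16 h at 37C. Beta-lactamase read by CCF4 FRET (460/530 nm); IC50 from Hill fits, normalized to R1881 and DMSO control wells.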

[10] = target: Bile acid receptor (Homo sapiens) (UniProt Q96RI1); experiment: qHTS assay for small molecule antagonists of farnesoid X receptor signaling (AID 588526); also: % is scaled to controls: 0 for no effect and ±100 for the full control effect
Procedure, shortened: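 Antagonist mode: titrated compounds tested against chenodeoxycholic acid stimulation (normalized to 50 uM CDCA and DMSO) in GeneBLAzer HEK293T cells for 16 h. Beta-lactamase read by CCF4 fluorescence; IC50 from Hill fits.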

Sequence of Peroxisome proliferator-activated receptor gamma (Homo sapiens) (P37231 whole entry, looked up): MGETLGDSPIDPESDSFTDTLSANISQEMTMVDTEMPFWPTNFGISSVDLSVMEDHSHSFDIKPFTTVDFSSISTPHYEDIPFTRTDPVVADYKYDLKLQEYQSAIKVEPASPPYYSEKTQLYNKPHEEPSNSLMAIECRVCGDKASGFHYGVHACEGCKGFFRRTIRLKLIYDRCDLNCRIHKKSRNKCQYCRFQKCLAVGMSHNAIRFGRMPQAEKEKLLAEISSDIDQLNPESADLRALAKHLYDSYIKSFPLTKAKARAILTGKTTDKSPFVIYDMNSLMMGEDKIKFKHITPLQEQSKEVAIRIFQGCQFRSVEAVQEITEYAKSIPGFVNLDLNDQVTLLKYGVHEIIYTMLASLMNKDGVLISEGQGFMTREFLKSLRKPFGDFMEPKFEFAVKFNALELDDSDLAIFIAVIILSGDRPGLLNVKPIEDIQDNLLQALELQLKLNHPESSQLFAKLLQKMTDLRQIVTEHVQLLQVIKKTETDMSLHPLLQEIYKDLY
Sequence of Glucocorticoid receptor (Homo sapiens) (P04150 whole entry, looked up): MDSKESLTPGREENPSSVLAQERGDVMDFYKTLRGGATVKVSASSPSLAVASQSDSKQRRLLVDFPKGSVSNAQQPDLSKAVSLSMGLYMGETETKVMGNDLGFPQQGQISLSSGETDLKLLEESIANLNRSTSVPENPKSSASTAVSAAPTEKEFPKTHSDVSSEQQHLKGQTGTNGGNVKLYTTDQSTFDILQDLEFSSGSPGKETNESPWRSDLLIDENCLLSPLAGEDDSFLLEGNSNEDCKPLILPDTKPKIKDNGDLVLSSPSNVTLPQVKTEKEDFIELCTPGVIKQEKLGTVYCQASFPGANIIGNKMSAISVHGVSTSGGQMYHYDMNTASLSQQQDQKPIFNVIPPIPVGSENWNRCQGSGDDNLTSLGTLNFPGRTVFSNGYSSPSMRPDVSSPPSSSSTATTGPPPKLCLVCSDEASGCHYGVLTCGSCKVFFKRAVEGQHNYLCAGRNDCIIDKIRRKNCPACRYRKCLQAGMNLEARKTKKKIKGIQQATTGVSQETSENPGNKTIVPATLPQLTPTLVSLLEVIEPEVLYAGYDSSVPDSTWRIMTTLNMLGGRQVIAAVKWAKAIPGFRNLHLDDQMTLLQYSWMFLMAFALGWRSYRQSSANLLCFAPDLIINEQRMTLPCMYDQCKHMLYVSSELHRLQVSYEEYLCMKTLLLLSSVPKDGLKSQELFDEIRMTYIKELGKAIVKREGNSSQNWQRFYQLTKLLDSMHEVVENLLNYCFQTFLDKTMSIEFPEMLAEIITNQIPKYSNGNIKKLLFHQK
Sequence of Peroxisome proliferator-activated receptor delta (Homo sapiens) (Q03181 whole entry, looked up): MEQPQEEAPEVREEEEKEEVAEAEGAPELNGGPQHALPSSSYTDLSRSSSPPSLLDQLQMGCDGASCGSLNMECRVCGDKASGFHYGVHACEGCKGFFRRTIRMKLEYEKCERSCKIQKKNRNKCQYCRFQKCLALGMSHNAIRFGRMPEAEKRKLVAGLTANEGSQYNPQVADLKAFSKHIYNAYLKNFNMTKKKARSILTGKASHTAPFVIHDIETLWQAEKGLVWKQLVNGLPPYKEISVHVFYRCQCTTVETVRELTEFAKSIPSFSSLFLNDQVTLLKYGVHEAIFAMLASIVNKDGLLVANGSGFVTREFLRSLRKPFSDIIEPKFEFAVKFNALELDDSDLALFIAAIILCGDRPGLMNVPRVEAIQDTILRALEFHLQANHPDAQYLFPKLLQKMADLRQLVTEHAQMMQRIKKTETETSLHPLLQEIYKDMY
Sequence of Androgen receptor (Homo sapiens) (P10275 whole entry, looked up): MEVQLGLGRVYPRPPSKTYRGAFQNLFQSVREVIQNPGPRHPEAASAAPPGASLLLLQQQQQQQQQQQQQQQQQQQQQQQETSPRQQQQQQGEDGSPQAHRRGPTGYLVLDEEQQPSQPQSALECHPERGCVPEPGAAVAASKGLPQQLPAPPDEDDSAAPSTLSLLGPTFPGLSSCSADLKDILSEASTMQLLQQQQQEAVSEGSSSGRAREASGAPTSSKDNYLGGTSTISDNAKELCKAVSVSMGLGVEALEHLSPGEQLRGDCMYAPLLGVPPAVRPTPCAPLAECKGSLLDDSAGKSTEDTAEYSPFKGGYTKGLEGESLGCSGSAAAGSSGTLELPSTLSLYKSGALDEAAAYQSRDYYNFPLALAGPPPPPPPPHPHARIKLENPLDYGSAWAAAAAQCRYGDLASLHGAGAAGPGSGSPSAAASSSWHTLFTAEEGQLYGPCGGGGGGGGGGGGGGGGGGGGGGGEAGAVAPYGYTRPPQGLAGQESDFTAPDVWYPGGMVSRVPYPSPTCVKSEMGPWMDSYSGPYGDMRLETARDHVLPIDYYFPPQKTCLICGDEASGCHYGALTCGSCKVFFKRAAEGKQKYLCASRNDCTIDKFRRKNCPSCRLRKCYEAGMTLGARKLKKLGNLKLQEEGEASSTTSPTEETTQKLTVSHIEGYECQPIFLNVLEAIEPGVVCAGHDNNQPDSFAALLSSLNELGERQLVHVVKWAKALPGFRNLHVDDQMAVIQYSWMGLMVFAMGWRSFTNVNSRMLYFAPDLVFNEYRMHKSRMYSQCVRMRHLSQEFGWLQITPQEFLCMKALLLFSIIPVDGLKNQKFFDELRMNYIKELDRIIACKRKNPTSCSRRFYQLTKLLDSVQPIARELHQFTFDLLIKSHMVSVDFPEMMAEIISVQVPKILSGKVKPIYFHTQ
Sequence of Bile acid receptor (Homo sapiens) (Q96RI1 whole entry, looked up): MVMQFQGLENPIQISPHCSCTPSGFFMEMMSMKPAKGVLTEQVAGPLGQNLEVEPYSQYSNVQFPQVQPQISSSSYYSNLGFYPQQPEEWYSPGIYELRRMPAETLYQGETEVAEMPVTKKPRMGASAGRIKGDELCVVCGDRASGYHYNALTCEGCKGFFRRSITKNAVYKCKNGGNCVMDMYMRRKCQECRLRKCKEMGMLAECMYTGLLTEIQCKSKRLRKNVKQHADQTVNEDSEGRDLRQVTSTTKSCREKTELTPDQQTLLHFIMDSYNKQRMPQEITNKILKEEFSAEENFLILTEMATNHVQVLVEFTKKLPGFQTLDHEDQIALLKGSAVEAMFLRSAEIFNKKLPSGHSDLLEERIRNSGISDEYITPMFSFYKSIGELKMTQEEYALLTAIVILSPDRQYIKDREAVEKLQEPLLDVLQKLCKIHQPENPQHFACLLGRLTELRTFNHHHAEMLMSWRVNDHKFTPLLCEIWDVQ

O=C(OCC1CCC2OC2C1)C1CCC2OC2C1 (centres undefined)
inactive: activation [1] -15% | Potency [2] | Potency [3] | Potency [4] | activation [5] 1.33%

c1ccc(-c2ccc(-c3ccccc3)cc2)cc1
inactive: activation [1] -0.857% | Potency [2] | Potency [3] | outcome [6] | activation [5] 0.439%

CCCCCCCCCCCC(=O)N(C)CC(=O)O
inactive: activation [1] -0.898%

COC(=O)c1ccc(C(=O)OC)cc1
inactive: outcome [6] | Potency [4] | Potency [7] | activation [5] -0.624%

Cc1cc(C)c(N)c(Cl)c1
inactive: activation [1] 5.1% | Potency [2] | outcome [6] | Potency [7]

CCCOC(=O)c1ccc(C(=O)OCCC)nc1
inactive: activation [8] -11.4% | outcome [9] | Potency [10] | activation [1] -11.2% | outcome [6] | activation [5] 1.57%

CCCCCCCCCCCCCO
active: Potency [7] 48.6 µM
inactive: activation [1] 0.908% | Potency [2] | Potency [3] | outcome [6] | Potency [4]

C/C(=C\C(C)CC(C)CC(C)C)C1CC(=O)OC1=O (centres undefined)
inactive: activation [1] -4.02% | outcome [6] | activation [5] -0.74%

O=[N+]([O-])c1ccc2c(c1)Cc1ccccc1-2
inactive: activation [1] -0.149% | Potency [2] | Potency [3] | Potency [4]

COC(=O)c1ccccc1C(=O)O
inactive: activation [1] -3.15% | Potency [2] | Potency [3] | outcome [6] | Potency [4] | Potency [7] | activation [5] -0.0496%

O=S(=O)(O)c1ccc(N=Nc2c(O)ccc3cc(S(=O)(=O)O)ccc23)cc1
inactive: Potency [3] | Potency [7] | activation [5] -0.945%

OCCOCCOCCOCCO
inactive: activation [1] -2.94% | Potency [2] | Potency [3] | Potency [7] | activation [5] -0.834%

CC1=CC2C3CC(C=C3C)C2C1 (centres undefined)
inactive: activation [1] 1.22% | Potency [2] | Potency [3] | Potency [7]

CCCCOCCOCCOCCO
inactive: Potency [3] | Potency [4] | Potency [7] | activation [5] -0.915%

c1cc(-c2ccncc2)ccn1
inactive: activation [1] -9.26% | Potency [2] | outcome [6] | activation [5] -1.45%

CCCCCc1ccc(N)cc1
inactive: Potency [3] | outcome [6] | Potency [4] | Potency [7]
